# Compounds with a hit are over-represented: about 19% of the library has one in this group of screens.
# DT40 TDP1 no CPT – qHTS for Inhibitors of human tyrosyl-DNA phosphodiesterase 1 (TDP1): qHTS in cells in absence of CPT. DT40 Tdp1-/- hTDP1 cells, no CPT, ATP luminescence, 48 h. Potency, µM (doses to about 46.2 µM), without a hit: at the top dose activity change, negative = growth inhibition, most hits filed as inhibitors. actives 15% (n = 420,000). AID 686978, 2013; further: potency means the concentration at half of the fitted maximal effect; nearly all actives have a fitted effect of over 55% in size
#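 No-CPT arm: Tdp1-/-;hTDP1 DT40 cells (400/well) plus compounds, incubated ≥48 hr at 37 °C. Readout CellTiter-Glo luminescence.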
# DT40 TDP1 CPT – growth inhibition of DT40 Tdp1-/-;hTDP1 cells with camptothecin (screen for TDP1 inhibitors). chicken DT40 Tdp1-/-;hTDP1 cells + 20 nM CPT, ATP luminescence, 48 h. Potency, µM (doses to about 46.2 µM), without a hit: top-dose activity change, negative = growth inhibition, hits mostly inhibitors. actives 12% (n = 420,000). AID 686979; further: potency means the concentration at half of the fitted maximal effect; nearly all actives have a fitted effect of over 55% in size
#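 Cell growth measured by CellTiter-Glo luminescence after a minimum 48 h, 37 C compound exposure with 20 nM CPT in Tdp1-knockout DT40 cells stably expressing hTDP1, seeded 400/well; qHTS titration format.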
# HT1080 IDH1KD tx – HT-1080 IDH1 knockdown cell toxicity (counter line); HT-1080 IDH1 knockdown viability, ATP luminescence, 48 h; Potency, µM (series often up to 46.1 µM), without a hit: top-dose activity, negative = toxicity, usual class: cytotoxic; actives 2% (n = 360,000); AID 686971;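 further: potency means the concentration at half of the fitted maximal effect; 0% = DMSO wells and -100% = cell-free medium wells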
#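 After a 2 h attachment period, IDH1KD HT-1080 cells took pin-transferred compound for 48 h at 37 °C; ATP-based luminescence after 10 min room-temperature reagent incubation reported viability.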
# ELG1 repair inh – blocks ELG1-dependent DNA repair in HEK293T cells; HEK293T ELG1-luciferase reporter, luminescence, 16 h; DNA damage induced by 5-fluorouridine; Potency, µM (highest dose often 46.1 µM), for the others: at the highest dose activity change, negative = inhibition, usual class: inhibitors; actives 2.3% (n = 330,000); AID 504467; further: potency means the concentration at half of the fitted maximal effect; nearly all actives have a fitted effect of over 55% in size
#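 HEK293T cells expressing luciferase-tagged ELG1 (2,000/well) received 5-Fluorouridine plus compound or DMSO for 16 hr at 37 °C. Luciferase was read by ONE-Glo luminescence after 30 min at room temperature.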
# IL-1B inflam inh – blocks inflammasome-driven IL-1 beta release; THP-1 LPS/ATP IL-1B secretion, AlphaLISA, 16 h; hits give low values; activity change, % at 57.5 µM; actives 4.7% (n = 360,000); AID 743279; in the data active means activity change below about -50%; inconclusive means mostly about -30% to -49%
#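 Secreted IL-1B measured by AlphaLISA bead assay after 16 h compound exposure of THP-1 cells; compounds (final up to 57.5 uM) added 1 h before LPS (250 ng/mL) and ATP (1.25 mM) stimulation; lower signal means less secretion.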
# HT1080-NT tox – kills 2HG-producing HT-1080-NT fibrosarcoma cells | HT-1080-NT fibrosarcoma viability, CellTiter-Glo ATP luminescence, 48 h | Potency, µM (highest dose often 46.1 µM), inactives show top-dose activity, negative = less viability, usual class: cytotoxic | actives 1.6% (n = 360,000) | AID 686970;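 further: NT is the 2HG producing partner of a matched IDH1 knockdown line; potency means the concentration at half of the fitted maximal effect; 0% = DMSO-treated cells and -100% = media-only wells without cells; nearly all actives have a fitted effect of over 55% in size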
#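 Fibrosarcoma NT cells, 750 per well in 5% FBS RPMI, were exposed to compound for 48 hours. Viability: CellTiter-Glo luminescence.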
# * hit, by the source's call; ? = inconclusive; · = no result given; [ ] = dose if it differs, or a comment. Unless noted, the call rests on the fitted dose curve; in most records, active means well fitted curve in the direction sought with a large enough effect; inconclusive means small, poorly fitted or top-dose-only effect, or another doubt; inactive means no such curve, though single readings can be large; an effect the other way counts as inactive or inconclusive. Unless noted, on the % scale 0 is the no-effect control and ±100 the full control effect.
SMILES,DT40 TDP1 no CPT,DT40 TDP1 CPT,HT1080 IDH1KD tx,ELG1 repair inh,IL-1B inflam inh,HT1080-NT tox
O=C(C=Cc1ccccc1O)c1ccccc1O,15µM*,?,18µM*,·,-97*,23µM*
CCOC(=O)c1cccc(Nc2cc(C)nc(C)n2)c1,16µM*,?,·,·,·,·
COCCn1c(SCC(=O)Nc2ccc(Cl)cn2)nnc1-c1ccncc1,6%,-4%,6%,-16%,23,1%
N#CC1=C(Nc2ccccc2)SC=C(c2ccccc2)N=C1N1CCOCC1,29µM*,5.8µM*,0%,17%,-7,-1%
OCCCn1c(C2CCCN2c2nc(-c3ccc(F)cc3)cs2)nc2cc(C(F)(F)F)ccc21 (stereo not drawn),?,8.2µM*,-14%,·,-57*,-10%
CCOC(=O)C1CCN(C(=O)c2ccc(-n3ccc4ccccc43)s2)CC1,21µM*,?,·,·,·,·
O=C1c2ccccc2C(c2nnnn2-c2ccc3c(c2)OCCO3)N1CCCN1CCOCC1 (stereo not drawn),-11%,1%,1%,·,-2,15%
Cc1ccc(CNC(=O)Cn2c(=O)cc(-c3ccccc3)c3c(C)nn(C)c32)cc1,-15%,-17%,·,·,·,·
CCOC(=O)C1=C(N)Oc2ccc(Br)cc2[C@@H]1[C@@H](C#N)C(=O)OCC,0%,4%,·,·,·,·
O=C(O)CCSC1CC(=O)N(c2ccccc2)C1=O (stereo not drawn),10%,-7%,10%,1%,14,7%
COc1ccc(CCN(C(=O)c2ccco2)C(C(=O)NC2CCCC2)c2ccncc2)cc1OC (stereo not drawn),-18%,-14%,-2%,8%,-15,-2%
O=C(COc1ccccc1)Nc1nnc(-c2ccc3c(c2)CCCC3)o1,-18%,-24%,-2%,?,-18,0%
COc1ccc(OC)c(/C(O)=C/C(=O)C(=O)Nc2ccccc2OC)c1,18µM*,?,1%,-12%,21,4%
COc1ccc(C(CNC(=O)c2ccc(NS(=O)(=O)c3ccc(F)c(C)c3)cc2)N2CCCC2)cc1 (stereo not drawn),?,-19%,1%,·,-9,-16%
O=S(=O)(c1ccc(Cl)s1)N1CCN(Cc2ccccc2)CC1,16µM*,?,8%,-9%,20,9%
CC1(c2ccc([N+](=O)[O-])c(CS(=O)(=O)c3ccccc3)c2)OCCO1,-19%,6%,?,-2%,10,15%
CCc1ccc(S(=O)(=O)c2nnn(-c3ccc(F)cc3)c2N)cc1,16µM*,23µM*,·,·,·,·
CCn1c(=O)n(CC)c2cc(S(=O)(=O)Nc3cc(C)cc(C)c3C#N)ccc21,-1%,-21%,-19%,-1%,-4,-1%
Cc1ccc(-n2c(C)nnc2SCC(=O)N2CCc3ccccc3C2)cc1,-28%,-8%,17%,-1%,0,2%
Cc1ccc(NC(=O)CN(C)S(=O)(=O)c2ccc3[nH]c4c(c3c2)CCCC4)c(Cl)c1,18µM*,?,·,·,·,·
COC(=O)c1cc2sccc2n1CC(=O)Nc1cc(OC)cc(OC)c1,-25%,-19%,-29%,-9%,-12,?
Cc1noc(C)c1C(=O)N1CCC2(CC1)CN(c1cccc(-c3ccccc3)c1)C2,21µM*,?,·,·,·,·
O=C(O)COCC(=O)NCc1csc2ccccc12,9%,-1%,19%,12%,8,14%
COc1cccc(OCc2cc(C3Nc4ccccc4C(=O)N3Cc3ccccc3)ccc2OC)c1 (stereo not drawn),?,-27%,·,·,·,·
CCOC(=O)c1cc(C)n(CC2CCC(C(=O)Nc3ccc(OCC)cc3)CC2)c1C (stereo not drawn),21µM*,16µM*,·,·,·,·
SMILES,DT40 TDP1 no CPT,DT40 TDP1 CPT,HT1080 IDH1KD tx,ELG1 repair inh,IL-1B inflam inh,HT1080-NT tox
C[C@@H]1CCC[C@H](C)N1,-19%[21.1 µM],3%[21.1 µM],·,·,·,·
O=C(Nc1cnn(Cc2ccc(F)cc2)c1)c1noc2c1CCCC2,?,-6%,?,0.41µM*,22,?
CC(C)(C)NCC(O)CSc1nc(-c2ccc(C(N)=O)s2)cs1 (stereo not drawn),-29%,12%,·,·,·,·
CCCn1c(C)cc(C(=O)COC(=O)c2ccc(Cl)c(S(=O)(=O)N3CCCC3)c2)c1C,15µM*,23µM*,3%,?,11,-2%
CC(=O)Nc1cc(C)ns1,-16%,-15%,-2%,·,0,3%
CCOC(=O)CCn1cnc2onc(-c3cc(OC)ccc3Cl)c2c1=O,-13%,22%,·,·,·,·
COc1ccccc1/C=C/C(=O)OCC(=O)Nc1cc(C(F)(F)F)ccc1N1CCOCC1,2.6µM*,4.1µM*,?,?,35,?
CCC(=O)N1CCCC(C)(C(=O)Nc2ccc(OC(F)F)cc2)C1 (stereo not drawn),-8%,-3%,4%,·,57,1%
O=C(CCN1CCCCCC1)Nc1ccc2c(c1)OCCO2,-9%,5%,20%,7%,-27,16%
CS(=O)(=O)N1CCC2(CCCN(c3ccncc3)C2)CC1,-24%,5%,·,·,·,·
Cc1onc(-c2ccccc2)c1C(=O)N1CCC(C)(C(=O)O)C1 (stereo not drawn),-16%,-8%,23%,·,9,22%
Nc1nc2c(ncn2[C@H]2C[C@H](O)[C@@H](CO)O2)c(=O)[nH]1,2.1µM*,4.6µM*,?,8%,0,?
Cc1onc(-c2c(Cl)cccc2Cl)c1C(=O)c1c[nH]c(C(=O)NCC2CCCO2)c1 (stereo not drawn),13µM*,?,5%,18µM*,-6,-6%
CCOC(=O)CNC(=O)CCc1nnc2ccc(N3CCC(C)CC3)nn12,?,23µM*,14%,-3%,-8,-2%
COc1cc(/C=N/NC(=O)c2cc(-c3cccc(OC(C)C)c3)nc3ccccc23)ccc1O,2.1µM*,?,?,·,14,?
CSc1nnc(Cn2c(=O)sc3ccccc32)n1-c1cccc(Cl)c1,?,?,-4%,11%,-3,-1%[9.24 µM]
